This is an account of results in PubChem BioAssay (NCI).

Compounds without any hit were thinned out: in the full panel of roughly 83,000, 20% have a hit.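 Note: values are percent growth. 100 is the growth of untreated cells, values between 100 and 0 indicate rising inhibition; between -100 and 0 indicates cell death.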 Calls of active or inactive are those of the source. How the source made its calls: active means growth percent below 10; inactive means the rest.

For the first experiment, the system named is CAKI-1 renal. In words: NCI-60 one-dose screen, 48 h (100 = growth as untreated, 0 = no growth, -100 = all killed). The note with it: 10 µM unless noted.
In the case of `N/C(=N\C(N)=N\c1nc2ccccc2s1)c1cccc(Cl)c1`, the growth was 33.2% (inactive).

Regarding `CCN(CC)c1ccc(C(=O)c2ccccc2)cc1`, the growth is 83.1% (inactive).

`O=C(Nc1ncc(Cc2cc(Cl)ccc2Cl)s1)c1cccs1`: the growth was 42.4% (inactive).

Take `COc1cc(C2C3CC4CCCC[C@H]4N3[C@@]3(C(=O)Nc4cc(Cl)ccc43)C2C(=O)c2nc3ccccc3[nH]2)cc(OC)c1OC` (stereo partly specified): the growth is 30.6% (inactive).

`CC(=O)[C@@H]1CC[C@]2(C(N)=O)CC[C@]3(C)[C@H](CC[C@@H]4[C@@]5(C)CCCNC(C)(C)[C@@H]5CC[C@]43C)[C@@H]12`: the growth was 93.1% (inactive).

In the case of `Cc1cccc(C)c1N=c1oc2ccc(Cl)cc2nc1-c1ccccc1O`, the growth was 90.4% (inactive).

With `O=S(=O)(NCCCNc1nccc(-c2c(-c3cccc(O)c3)nc3occn23)n1)c1ccc(Cl)cc1`, the growth is 75.9% (inactive).

For the compound `N#C/C(=C\c1ccc([N+](=O)[O-])s1)c1nc2cc(Br)ccc2s1`, the growth was -2.73% (active).

In the case of `Oc1ccc(C(c2ccc(O)cc2)c2ccc(Br)cn2)cc1`, the growth is 79.5% (inactive).

Take `Cc1nc2sccn2c1-c1cn2ccsc2n1`: the growth was 53.1% (inactive).

`CCOC(=O)/C(C#N)=C1/NNC(=Nc2cccnc2)S1`: the growth is 97.1% (inactive).

Consider `O=S(=O)(NCCCNc1nccc(-c2c(-c3cccc(F)c3)nc3sccn23)n1)c1cccc2ccccc12`, for which the growth is 29.1% (inactive).

With `CCCNC(=O)Oc1ccc(/C(=C(\C)c2ccccc2)c2ccc(OCCCN(C)C)cc2)cc1`, the growth is 83.4% (inactive).

On to `O=C1c2ccc3c4c(ccc(c24)C(=O)N1CCCNCc1ccccc1F)C(=O)N(CCCNCc1ccccc1F)C3=O`, for which the growth is -22.8% (active).

As to `CCN(CC)c1ccc(/C=N/NC(=O)CSc2nc3ccccc3c(=O)n2CCc2ccc(S(N)(=O)=O)cc2)c(O)c1`, the growth is 36% (inactive).

On to `C/C=C(\C)C(=O)NC1=CC[C@@]2(C)C(=CCC3C2CC[C@@]2(C)C3CC[C@@H]2C(C)N(C)C)C1=O` (stereo partly specified), for which the growth is 63.6% (inactive).

Regarding `CCOC(=O)c1cc(C(=O)c2ccc(Br)cc2)n2ccc(/C=C/c3cc[n+](CC(=O)c4ccc(OC)cc4)cc3)cc12`, the growth was 93.2% (inactive).

For `NC(=NCCCOc1ccc(F)cc1)Nc1ccc(I)cc1`, the growth was 74.5% (inactive).

With `O=C(/C=C(/C=C/c1coc2ccccc12)OB(F)F)/C=C/c1coc2ccccc12`, the growth was 105% (inactive).

Consider `COc1cc(NC(=O)CSc2nc3ccc(C)cc3c(=O)n2Cc2ccccc2)cc(OC)c1OC`, for which the growth was 82.4% (inactive).

In the case of `Oc1ccc(C2c3ccccc3Oc3ccccc32)c2cccnc12`, the growth was 0.125% (active).

On to `Cc1ccc(C(=O)/C(=C\c2ccc([N+](=O)[O-])cc2)S(=O)Cc2ccc(F)cc2)cc1` (stereo unspecified), for which the growth is 30.3% (inactive).

Regarding `COc1ccc(C(=O)/C=C/c2cc3ccccc3n3nnnc23)cc1`, the growth is 88.8% (inactive).

Turning to `Cc1nc2sccn2c1-c1nc2sccn2c1/C=C1/C(=O)Nc2ccccc21`, the growth is 2.29% (active).

Regarding `COc1cc2c(c(OC)c1OC)CCC(c1cccc(NC(=O)c3cccc(Br)c3)c1)O2` (stereo unspecified), the growth was 91.5% (inactive).

Consider `CCCCCN1C=C/C(=C\C(=O)N(C)c2ccccc2Br)c2ccccc21`, for which the growth is 82.2% (inactive).

On to `COc1ccc(C(=O)c2cc(OC)c(OC)c(OC)c2)cc1O`, for which the growth is 37.2% (inactive).

`CC(C)(C)c1cc(C=O)cc(C(C)(C)C)c1O`: the growth was 113% (inactive).

Consider `CCOC(=O)c1nc2c3ccccc3ccn2c1C(=O)OCC`, for which the growth was 94.8% (inactive).

For `CC(C)=CCC[C@](C)(O)[C@H]1CC[C@]2(C)[C@@H]1CC[C@@H]1[C@@]3(C)C/C(=C/c4ccccc4)C(=O)C(C)(C)[C@@H]3CC[C@]12C`, the growth was 53.7% (inactive).

For the compound `C=C(C)[C@@H]1CC[C@]2(C(=O)N3CCN(C)CC3)CC[C@]3(C)[C@H](CC[C@@H]4[C@@]5(C)CC[C@H](O)C(C)(C)[C@@H]5CC[C@]43C)[C@@H]12`, the growth was -84% (active).

Another experiment concerns A498 renal. The description is as above. The note with it: 10 µM unless noted.
As to `CC(=O)[C@@H]1CC[C@]2(C(N)=O)CC[C@]3(C)[C@H](CC[C@@H]4[C@@]5(C)CCCNC(C)(C)[C@@H]5CC[C@]43C)[C@@H]12`, the growth was 96.6% (inactive).

Take `Cc1cccc(C)c1N=c1oc2ccc(Cl)cc2nc1-c1ccccc1O`: the growth was 95.3% (inactive).

Consider `N#C/C(=C\c1ccc([N+](=O)[O-])s1)c1nc2cc(Br)ccc2s1`, for which the growth is 109% (inactive).

As for `Cc1nc2sccn2c1-c1cn2ccsc2n1`, the growth was 82.7% (inactive).

As to `C/C=C(\C)C(=O)NC1=CC[C@@]2(C)C(=CCC3C2CC[C@@]2(C)C3CC[C@@H]2C(C)N(C)C)C1=O` (stereo partly specified), the growth was 71.2% (inactive).

Regarding `CCOC(=O)c1cc(C(=O)c2ccc(Br)cc2)n2ccc(/C=C/c3cc[n+](CC(=O)c4ccc(OC)cc4)cc3)cc12`, the growth is 92% (inactive).

Turning to `COc1cc(NC(=O)CSc2nc3ccc(C)cc3c(=O)n2Cc2ccccc2)cc(OC)c1OC`, the growth is 14.1% (inactive).

Take `Oc1ccc(C2c3ccccc3Oc3ccccc32)c2cccnc12`: the growth was 36% (inactive).

With `Cc1ccc(C(=O)/C(=C\c2ccc([N+](=O)[O-])cc2)S(=O)Cc2ccc(F)cc2)cc1` (stereo unspecified), the growth was 68.7% (inactive).

`Cc1nc2sccn2c1-c1nc2sccn2c1/C=C1/C(=O)Nc2ccccc21`: the growth was 5.72% (active).

Take `COc1ccc(C(=O)c2cc(OC)c(OC)c(OC)c2)cc1O`: the growth was 75% (inactive).

As for `CC(C)(C)c1cc(C=O)cc(C(C)(C)C)c1O`, the growth is 105% (inactive).

Consider `CCOC(=O)c1nc2c3ccccc3ccn2c1C(=O)OCC`, for which the growth is 109% (inactive).

As for `CC(C)=CCC[C@](C)(O)[C@H]1CC[C@]2(C)[C@@H]1CC[C@@H]1[C@@]3(C)C/C(=C/c4ccccc4)C(=O)C(C)(C)[C@@H]3CC[C@]12C`, the growth is 85.6% (inactive).

As to `C=C(C)[C@@H]1CC[C@]2(C(=O)N3CCN(C)CC3)CC[C@]3(C)[C@H](CC[C@@H]4[C@@]5(C)CC[C@H](O)C(C)(C)[C@@H]5CC[C@]43C)[C@@H]12`, the growth is 98.7% (inactive).
